Laboratory results from PubChem BioAssay AID602350 (Broad Institute, 2012).
Results with a measured potency or affinity are listed apart.

molecular target: Protein disulfide-isomerase (Homo sapiens) (UniProt P07237); test: PDI inhibitors, insulin aggregation turbidity, dose response, biochemical, absorbance, cherry-picked samples (AID 602350); conditions: recombinant PDI insulin aggregation, absorbance 650 nm, 90 min; series mostly up to 19.5 µM; activity change, negative = inhibition: at the top concentration;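 note: 0% = neutral controls and -100% = rutin hydrate positive control wells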
Sequence (P07237 whole entry, looked up): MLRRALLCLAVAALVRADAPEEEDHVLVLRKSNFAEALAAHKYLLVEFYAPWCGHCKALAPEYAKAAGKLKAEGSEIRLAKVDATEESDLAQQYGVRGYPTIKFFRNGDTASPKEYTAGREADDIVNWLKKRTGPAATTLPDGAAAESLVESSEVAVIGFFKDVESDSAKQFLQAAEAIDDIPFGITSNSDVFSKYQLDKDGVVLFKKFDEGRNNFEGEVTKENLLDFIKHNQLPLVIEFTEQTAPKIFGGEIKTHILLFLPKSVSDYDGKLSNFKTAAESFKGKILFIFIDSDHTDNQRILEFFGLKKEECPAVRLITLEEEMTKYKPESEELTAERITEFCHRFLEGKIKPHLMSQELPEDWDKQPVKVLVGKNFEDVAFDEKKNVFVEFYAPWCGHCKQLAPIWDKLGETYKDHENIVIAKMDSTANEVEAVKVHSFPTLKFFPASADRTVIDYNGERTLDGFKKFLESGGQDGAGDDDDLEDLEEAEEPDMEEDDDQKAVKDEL

Activity change, negative = inhibition, inactive:
CCOC(=O)c1ccc(NC(=O)C2(c3ccc(Cl)cc3)CCCC2)cc1 -0.339%
CC(=O)NC1(c2nnnn2CCOC(=O)Nc2ccc(Cl)cc2)CCCCC1 14.4%
Cc1[nH]c2ccc(C(=O)NC3CCCC3)cc2c1C 0.629%
CCCCC(=O)OC1CCC2C3CCc4cc(O)ccc4C3CCC12C (configuration not stated) -0.743%
O=C(N/N=C/c1cccc([N+](=O)[O-])c1)c1cnccn1 21.7%
N#Cc1ccccc1CSc1nnc(Cc2ccccc2)o1 -1.56%
Cc1nn(CC(=O)NCC2CCCO2)c(C)c1[N+](=O)[O-] (configuration not stated) 11.8%
Cc1ccc(C(=O)NCCN2C3=NC[C@H](Cc4ccc(O)cc4)N3C[C@H]2Cc2ccc(O)cc2)cc1Br -2.61%
Cc1ccc(N2CC(C(=O)N3CCCCCC3)CC2=O)cc1 (configuration not stated) 6.61%
COc1cccc(-n2ccnc2SCC(=O)Nc2cc(OC)ccc2OC)c1 6.09%
Cc1sc(NC(=O)CCl)c(C(=O)c2ccccc2)c1C 1.62%
CCOC(=O)C1(CCOc2ccccc2)CCN(Cc2ccc(OC)cc2)CC1 0.844%
CCc1nc2ccc(C(=O)N(CC)CC(=O)Nc3c(F)cccc3F)cc2nc1CC 24.8%
CC[C@]12c3[nH]c4cc(-c5ccco5)ccc4c3CCN1C(=O)[C@@H](CC(=O)NCc1ccco1)C[C@@H]2C(=O)N1CCN(C(=O)c2ccco2)CC1 -7.56%
CCOC(=O)CN(c1ccccc1)S(=O)(=O)c1ccc(F)cc1 -16%
CC(=O)Oc1ccccc1C(=O)C=Cc1cccc([N+](=O)[O-])c1 -11.6%
Cc1cc(C)c(C)c(S(=O)(=O)N2CCC(C(=O)N(C)Cc3nc4ccccc4c(=O)[nH]3)CC2)c1C -2.56%
